A short description of test [1]: ovarian cancer cell viability with rucaparib, profiling panel, oncology-focused library, rucaparib conditional (AID 1508598). Conditions: patient-derived ovarian cancer cells, CellTiter-Glo viability, 144 h, stronger effect = lower value. (In ATP-based viability assays light output follows the ATP content of the culture.)
The target in test [2] is NAD(+) hydrolase SARM1 (Homo sapiens) (UniProt Q6SZW1). Nature of the test: SARM1 TIR NADase inhibitors, cell lysate, NAD-Glo luminescence (AID 1508614;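 active = compound whose remaining NAD level is above about 45 nM, limit read from the data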;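 note: higher remaining NAD means stronger inhibition of SARM1 NADase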). Conditions: SAM-TIR HEK293T lysate NADase, at 1 µM, stronger effect = higher value.
Where [3] appears, read: at 5 µM, OCI-P5x cells, with rucaparib 20 µM, 100% = cells with rucaparib alone.
[4] abbreviates: at 5 µM, OCI-P5x cells, without rucaparib.
[5] abbreviates: at 0.000305 µM, OCI-C5x cells, with rucaparib 10 µM, 100% = cells with rucaparib alone.
[6] abbreviates: at 0.000305 µM, OCI-C5x cells, without rucaparib.
Setting [7] is: at 0.000305 µM, OCI-P5x cells, with rucaparib 20 µM, 100% = cells with rucaparib alone.
[8] abbreviates: at 0.000305 µM, OCI-P5x cells, without rucaparib.
Setting [9] is: at 0.00122 µM, OCI-C5x cells, with rucaparib 10 µM, 100% = cells with rucaparib alone.
Where [10] appears, read: at 0.00122 µM, OCI-C5x cells, without rucaparib.
Setting [11] is: at 0.00122 µM, OCI-P5x cells, with rucaparib 20 µM, 100% = cells with rucaparib alone.
The mark [12] stands for this setting: at 0.00122 µM, OCI-P5x cells, without rucaparib.
Setting [13] is: at 0.00488 µM, OCI-C5x cells, with rucaparib 10 µM, 100% = cells with rucaparib alone.
Where [14] appears, read: at 0.00488 µM, OCI-C5x cells, without rucaparib.
Setting [15] is: at 0.00488 µM, OCI-P5x cells, with rucaparib 20 µM, 100% = cells with rucaparib alone.
[16] abbreviates: at 0.00488 µM, OCI-P5x cells, without rucaparib.
[17] abbreviates: at 0.0195 µM, OCI-C5x cells, with rucaparib 10 µM, 100% = cells with rucaparib alone.
Where [18] appears, read: at 0.0195 µM, OCI-C5x cells, without rucaparib.
The mark [19] stands for this setting: at 0.0195 µM, OCI-P5x cells, with rucaparib 20 µM, 100% = cells with rucaparib alone.
Setting [20] is: at 0.0195 µM, OCI-P5x cells, without rucaparib.
Setting [21] is: at 0.0781 µM, OCI-C5x cells, with rucaparib 10 µM, 100% = cells with rucaparib alone.
Setting [22] is: at 0.0781 µM, OCI-C5x cells, without rucaparib.
[23] abbreviates: at 0.0781 µM, OCI-P5x cells, with rucaparib 20 µM, 100% = cells with rucaparib alone.
The mark [24] stands for this setting: at 0.0781 µM, OCI-P5x cells, without rucaparib.
The mark [25] stands for this setting: at 0.313 µM, OCI-C5x cells, with rucaparib 10 µM, 100% = cells with rucaparib alone.
Setting [26] is: at 0.313 µM, OCI-C5x cells, without rucaparib.
[27] abbreviates: at 0.313 µM, OCI-P5x cells, with rucaparib 20 µM, 100% = cells with rucaparib alone.
The mark [28] stands for this setting: at 0.313 µM, OCI-P5x cells, without rucaparib.
[29] abbreviates: at 1.25 µM, OCI-C5x cells, with rucaparib 10 µM, 100% = cells with rucaparib alone.
Setting [30] is: at 1.25 µM, OCI-C5x cells, without rucaparib.
Setting [31] is: at 1.25 µM, OCI-P5x cells, with rucaparib 20 µM, 100% = cells with rucaparib alone.
Where [32] appears, read: at 1.25 µM, OCI-P5x cells, without rucaparib.
[33] abbreviates: at 5 µM, OCI-C5x cells, with rucaparib 10 µM, 100% = cells with rucaparib alone.
Setting [34] is: at 5 µM, OCI-C5x cells, without rucaparib.

Unmarked numbers belong to inactive results. The source made the active and inactive calls.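 Rule for the calls, unless noted: active = normalized viability below 100% at a tested concentration; inactive = the rest.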

Chain of NAD(+) hydrolase SARM1 (Homo sapiens) (Q6SZW1 whole entry, looked up): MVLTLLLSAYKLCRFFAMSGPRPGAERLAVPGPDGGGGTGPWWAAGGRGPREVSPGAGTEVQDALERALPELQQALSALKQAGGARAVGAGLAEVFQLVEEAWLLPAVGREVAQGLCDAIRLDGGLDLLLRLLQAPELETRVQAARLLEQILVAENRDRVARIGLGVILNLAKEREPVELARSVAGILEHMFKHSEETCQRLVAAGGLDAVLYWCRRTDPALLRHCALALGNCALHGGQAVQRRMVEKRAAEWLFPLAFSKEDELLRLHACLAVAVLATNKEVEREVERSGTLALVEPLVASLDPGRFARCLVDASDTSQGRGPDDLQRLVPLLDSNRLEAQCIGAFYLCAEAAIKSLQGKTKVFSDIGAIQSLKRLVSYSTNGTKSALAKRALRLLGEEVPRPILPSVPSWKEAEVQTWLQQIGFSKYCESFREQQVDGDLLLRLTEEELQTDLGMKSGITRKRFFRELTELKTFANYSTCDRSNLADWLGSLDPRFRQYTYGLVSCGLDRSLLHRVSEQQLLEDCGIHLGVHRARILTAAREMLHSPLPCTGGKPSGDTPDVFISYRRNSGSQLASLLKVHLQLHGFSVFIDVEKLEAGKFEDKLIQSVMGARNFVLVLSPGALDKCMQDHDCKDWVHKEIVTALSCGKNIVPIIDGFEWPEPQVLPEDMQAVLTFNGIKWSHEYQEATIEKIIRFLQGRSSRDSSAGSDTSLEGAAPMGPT

For the compound `COc1cccc2c1C(=O)c1c(O)c3c(c(O)c1C2=O)C[C@@](O)(C(=O)CO)C[C@H]3O[C@H]1C[C@H](N)[C@H](O)[C@H](C)O1`, the viability (commonly a read-out of living cells in per cent, often relative to untreated cells) in test [1] (setting [3]) was 5.65% (active); in test [1] (setting [4]), 8.22% (active).
On to `COc1ccc(C2=N[C@H](c3ccc(Cl)cc3)[C@@H](c3ccc(Cl)cc3)N2C(=O)N2CCNC(=O)C2)c(OC(C)C)c1`, for which the viability is 112% in test [1] (setting [5]); 103% in test [1] (setting [6]); 88.9% (active) in test [1] (setting [7]); 86.6% (active) in test [1] (setting [8]); 118% in test [1] (setting [9]); 101% in test [1] (setting [10]). Also, the viability in test [1] (setting [11]) is 93.4% (active); in test [1] (setting [12]), 85.3% (active); in test [1] (setting [13]) it was 130%; in test [1] (setting [14]), 112%; in test [1] (setting [15]), 95.4% (active); in test [1] (setting [16]) it was 90.1% (active). Besides, the viability in test [1] (setting [17]) is 127%; in test [1] (setting [18]), 105%; in test [1] (setting [19]), 96.3% (active); in test [1] (setting [20]), 86.4% (active); in test [1] (setting [21]), 120%; in test [1] (setting [22]), 111%. Also, the viability is 86.1% (active) in test [1] (setting [23]); 78.2% (active) in test [1] (setting [24]); 111% in test [1] (setting [25]); 107% in test [1] (setting [26]); 64.3% (active) in test [1] (setting [27]); 56.8% (active) in test [1] (setting [28]). Also, the viability in test [1] (setting [29]) was 114%; in test [1] (setting [30]), 102%; in test [1] (setting [31]), 98.1% (active); in test [1] (setting [32]) it was 98% (active); in test [1] (setting [33]) it was 182%; in test [1] (setting [34]), 137%. In addition, the viability was 94.1% (active) in test [1] (setting [3]) and 98.2% (active) in test [1] (setting [4]).
In the case of `O=c1[nH]c(=O)n([C@@H]2C[C@H](O)[C@@H](CO)O2)cc1F`, the viability in test [1] (setting [5]) is 115%; in test [1] (setting [6]), 119%; in test [1] (setting [7]), 67.7% (active); in test [1] (setting [8]), 24.9% (active); in test [1] (setting [9]) it was 111%; in test [1] (setting [10]), 117%. For the same compound, the viability in test [1] (setting [11]) was 65.1% (active); in test [1] (setting [12]), 15.4% (active); in test [1] (setting [13]), 106%; in test [1] (setting [14]) it was 121%; in test [1] (setting [15]), 105%; in test [1] (setting [16]) it was 98.1% (active). Further, the viability was 98.9% (active) in test [1] (setting [17]); 111% in test [1] (setting [18]); 104% in test [1] (setting [19]); 100% (active) in test [1] (setting [20]); 109% in test [1] (setting [21]); 120% in test [1] (setting [22]). The viability is 104% in test [1] (setting [23]); 109% in test [1] (setting [24]); 109% in test [1] (setting [25]); 114% in test [1] (setting [26]); 104% in test [1] (setting [27]); 98.4% (active) in test [1] (setting [28]). In addition, the viability in test [1] (setting [29]) was 117%; in test [1] (setting [30]), 128%; in test [1] (setting [31]), 89.4% (active); in test [1] (setting [32]) it was 85.9% (active); in test [1] (setting [33]) it was 185%; in test [1] (setting [34]), 183%. Besides, the viability in test [1] (setting [3]) was 72.1% (active); in test [1] (setting [4]), 49.4% (active).
As to `C[C@]12CC[C@@H]3c4ccc(O)cc4CC[C@H]3[C@@H]1C[C@H](O)[C@@H]2O`, the remaining NAD in test [2] is 48 nM (active).
Take `CO[C@H]1/C=C\C=C(\C)C(=O)NC2=CC(=O)C(NCCN(C)C)=C(C[C@@H](C)C[C@H](OC)[C@H](O)[C@@H](C)/C=C(\C)[C@@H]1OC(N)=O)C2=O`: the viability was 108% in test [1] (setting [5]); 108% in test [1] (setting [6]); 120% in test [1] (setting [7]); 116% in test [1] (setting [8]); 109% in test [1] (setting [9]); 109% in test [1] (setting [10]). In addition, the viability is 114% in test [1] (setting [11]); 114% in test [1] (setting [12]); 107% in test [1] (setting [13]); 107% in test [1] (setting [14]); 117% in test [1] (setting [15]); 117% in test [1] (setting [16]). For the same compound, the viability is 118% in test [1] (setting [17]); 82.9% (active) in test [1] (setting [18]); 50.4% (active) in test [1] (setting [19]); 17.3% (active) in test [1] (setting [20]); 91.8% (active) in test [1] (setting [21]); 27.4% (active) in test [1] (setting [22]). Also, the viability in test [1] (setting [23]) is 17.4% (active); in test [1] (setting [24]), 9.22% (active); in test [1] (setting [25]), 26.5% (active); in test [1] (setting [26]), 10.1% (active); in test [1] (setting [27]), 7.13% (active); in test [1] (setting [28]), 5.68% (active). Further, the viability is 7.91% (active) in test [1] (setting [29]); 4.98% (active) in test [1] (setting [30]); 6.01% (active) in test [1] (setting [31]); 3.54% (active) in test [1] (setting [32]); 8.19% (active) in test [1] (setting [33]); 4.12% (active) in test [1] (setting [34]). The values for the viability in test [1] (setting [3]) and in test [1] (setting [4]) were 4.71% (active) and 2.66% (active), respectively.

(Values after PubChem BioAssay.)
